Data published in the OligoGym collection.

Each sequence was assayed against NELL2 (assay: pooled miR-30 sensor sort-seq; sequence = guide strand). Conditions: shRNA.
Note: reference of the scale not given here.

| Sequence | sensor-assay potency score (higher = more potent) |
| --- | --- |
| TGTCACATTGAACAAAACCATC | -1.67 |
| TTACAAACTTTGCAACAGCTGT | -0.672 |
| TTATTTCTCTGTCCTAGCCAAA | -1.55 |
| TAAAATATCCTGTAGCTCCATG | -0.475 |
| TAACCTTTACAAACTTTGCAAC | -0.975 |
| TTGTGATACACTCATCATGTTC | -1.15 |
| TTGCATGTCGTTCCATTCCCTG | -1.03 |
| TAAGACGTCAATCTGTAGGGAA | 0.711 |
| TAGAGTTTCACACTGGATGGTT | 0.431 |
| TTTCACAATAGCACTGATCCAA | 0.272 |
| TCGACAGCTACAAACAGCCCTG | -0.27 |

What follows are sequences tested against NETO2 in the same assay as above. Conditions: shRNA.

| Sequence | sensor-assay potency score (higher = more potent) |
| --- | --- |
| TAACAACACTTTGAGGACCGAG | -0.0442 |
| TTGCTCGAAATCCCAGTCCTTC | -0.463 |
| TTTCAATAGAACTGCTTCCATC | -1.24 |
| TTGATAATCTAGGAACCTCAAA | -1.24 |
| TTGACGTGGAGCAGCTTCCAAA | -1.08 |
| TTCTTTGACGTGGAGCAGCTTC | -0.587 |
| TAAATGAATATTTTGCTCGAAA | -0.895 |
| TTAACATATATAGACTGCCTGA | -0.881 |
| TTAATCCACATGAATCTCCCTG | 0.06 |
| TTATTAACAACACTTTGAGGAC | -0.45 |
| TTGTTTTCTCCTCTTGTTCTAC | -0.539 |
| TAATCCACATGAATCTCCCTGT | 0.411 |

What follows are sequences tested against NEURL2 in the same assay as above. Conditions: shRNA.

| Sequence | sensor-assay potency score (higher = more potent) |
| --- | --- |
| AAACACGTCCACCACCGCGTAG | -1.26 |
| TTTATTTCTGGTCTTGGCTGGC | -0.107 |
| ATGATGTGCATGTCGGCCGTGC | -0.877 |
| TAGGCGGCACAGAGTCTGCAGG | -1.34 |
| TTTCTCCTCGATCTCGACCAGG | -0.592 |
| TTGTGGAAGCAAACACGTCCAC | -0.451 |
| ATCGGGCAGAGAAAACTCGGGA | -0.832 |
| TTCTCCTCGATCTCGACCAGGA | -0.684 |
| TATGGTTCCACGAGGAGGGTTG | -0.457 |
| TCTTTGTGGAAGCAAACACGTC | -1.58 |
| TGTGGAAGCAAACACGTCCACC | -1.66 |

Each sequence was assayed against NEUROD6 in the same assay as above. Conditions: shRNA.

| Sequence | sensor-assay potency score (higher = more potent) |
| --- | --- |
| TAAGTTGTCCAGAGCGTCGTTG | -0.475 |
| TTTAATTCATCTTGCATTGTGA | -0.0595 |
| AATAGTTGAAACACACTTCAGA | -0.228 |
| TTCTCTAGAAAACTTTCTGCAC | -0.894 |
| TTGTCTTAATTAGACAGGGGAG | -1.08 |
| TCAGAAACTAGTAAACACCTTA | 0.248 |
